Compound activity deposited in PubChem BioAssay by several laboratories.
Rows were chosen to be rich in hits. Some 1.7% of all compounds tested hit in one or more screens of this group.
V-ATPase pH: regulators of yeast V-ATPase proton transport; S. cerevisiae, pHLuorin cytosolic pH fluorescence; response, % at 10 µM; 350,000 tested, 0.37% active; AID 504577; in the data active = response mostly above about 7.3%, no sharp cut-off; inactive = mostly below about 5.4%; also: actives read high
HTR5A inv ctr: counter-screen for OPRM1-OPRD1 inverse agonists: human HTR5A inverse agonism | P47898 | HTR5A cell line, luminescence | inhibition, % at 9.3 µM | 340,000 tested, 0.083% active; in the data active = inhibition mostly above about 23%, no sharp cut-off; inactive = mostly below about 18%;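 also: 0% = cells with DMSO and 100% = no-cell wells with DMSO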
beta cell repl: induces beta-cell replication in MIN6 cells; MIN6 cells proliferation, ATPlite luminescence, 48 h; cells starved in 0.2% serum; 100% = growth in 10% serum; proliferation, % at 10 µM; 330,000 tested, 0.29% active;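 active = compounds whose signal lies at least 3.5 SD above the mean of all wells on their plate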;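 also: 0% = DMSO-treated cells in low-serum medium and 100% = 10% serum control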
MOR-DOR inv ag: inverse agonists of human mu-delta opioid receptor heterodimerization. inhibition, % at 9.3 µM. P35372+P41143. cell-based MOR-DOR heterodimer luminescence, inverse agonism. 340,000 tested, 0.21% active; in the data active = inhibition above about 22%, passing the limit was not always enough;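 also: 0% = cells with DMSO and 100% = wells without cells with DMSO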
Target sequence (P35372 whole entry, looked up): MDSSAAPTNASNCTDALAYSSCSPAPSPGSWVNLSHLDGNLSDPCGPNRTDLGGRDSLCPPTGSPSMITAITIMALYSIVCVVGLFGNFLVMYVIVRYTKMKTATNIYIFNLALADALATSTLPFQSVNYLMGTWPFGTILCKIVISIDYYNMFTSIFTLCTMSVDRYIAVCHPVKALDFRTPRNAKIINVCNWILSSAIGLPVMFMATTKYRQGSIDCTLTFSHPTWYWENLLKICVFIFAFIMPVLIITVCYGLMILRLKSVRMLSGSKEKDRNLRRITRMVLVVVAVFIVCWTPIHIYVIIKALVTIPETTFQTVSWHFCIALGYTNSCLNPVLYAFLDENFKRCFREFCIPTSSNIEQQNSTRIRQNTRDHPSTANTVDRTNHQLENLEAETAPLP
Target sequence (P41143 whole entry, looked up): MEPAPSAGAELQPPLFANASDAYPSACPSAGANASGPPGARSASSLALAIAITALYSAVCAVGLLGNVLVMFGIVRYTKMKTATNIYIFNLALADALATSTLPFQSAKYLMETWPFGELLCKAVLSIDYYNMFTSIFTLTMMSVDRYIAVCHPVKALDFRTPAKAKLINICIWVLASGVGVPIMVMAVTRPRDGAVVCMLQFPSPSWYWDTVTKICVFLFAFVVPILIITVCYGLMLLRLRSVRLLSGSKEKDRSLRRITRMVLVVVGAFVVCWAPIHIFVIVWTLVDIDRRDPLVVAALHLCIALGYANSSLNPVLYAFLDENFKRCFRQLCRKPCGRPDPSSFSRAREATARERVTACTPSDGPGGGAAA
MOR-DOR ag: agonists of human mu-delta opioid receptor heterodimerization. activation, % at 9.3 µM. cells, OPRM1-OPRD1 heterodimerization, luminescence. 340,000 tested, 0.3% active;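 also: 0% = vehicle-treated cells and 100% = reference agonist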
HTR5A ag ctr: HTR5A agonism, opioid heterodimer counter-screen; P47898; HTR5A agonist assay, luminescence, cell-based; activation, % at 9.3 µM; 340,000 tested, 0.61% active; AID 504692; in the data active = activation mostly above about 9.5%, no sharp cut-off; inactive = mostly below about 7.6%;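 also: 0% = cells with vehicle only and 100% = reference agonist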
OPRM1-D1 ag cf: confirmation of human OPRM1-OPRD1 heterodimerization agonists. 830 tested, 45% active. cells, MOR-DOR heterodimerization, luminescence complementation. activation, % at 9.3 µM. shares compounds with MOR-DOR ag. AID 504904;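 also: 0% = vehicle-treated cells and 100% = reference agonist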
HTR5A ag ctr2: activates human HTR5A in OPRM1-OPRD1 agonist counter-screen | shares compounds with MOR-DOR ag | HTR5A agonist counterscreen, cell luminescence | activation, % at 9.3 µM | 830 tested, 8% active; in the data active = activation above about 17%;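 also: 0% = vehicle-treated cells and 100% = reference agonist response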
Starred values were filed as active, the others as inactive; i = inactive; / = no result given. Rule as the data show it, unless noted: active = activation above about 18%; inactive = the rest.

SMILES	V-ATPase pH	HTR5A inv ctr	beta cell repl	MOR-DOR inv ag	MOR-DOR ag	HTR5A ag ctr	OPRM1-D1 ag cf	HTR5A ag ctr2
CCOc1ccc(NC(=O)NCCN2CCN(c3ccccc3F)CC2)cc1	0.8	-2.6	1.9	9.3	-1.9	0.7	/	/
COc1ccc(C(CNC(=O)Cc2ccc(-c3ccccc3)cc2)N(C)C)cc1 (stereo not drawn)	5.8	-2.4	-4.0	i	320.2*	0.8	-2.7	-3.6
CCOC(=O)c1c2c(n(-c3ccc(OC)cc3)c1C)C(=O)C(=O)c1ccccc1-2	-4.7	-39.6	/	-97.3	19.9*	10.3	15.4	1.2
Cc1ccc(S(=O)(=O)N2CCN(C(=O)COC(=O)c3ccc(Cl)nc3)CC2)c(C)c1	-3.7	2.4	-3.7	-3.4	0.8	-0.9	/	/
Cc1ccccc1NS(=O)(=O)c1ccc(C(=O)NCC(c2ccccc2)N(C)C)cc1 (stereo not drawn)	2.1	17.6	-2.4	-3.3	0.6	-4.8	/	/
Cc1nn(-c2ccccc2)c(Cl)c1/C=C1\SC(=S)N(C)C1=O	-3.3	17.6	-3.8	5.4	-1.1	-0.3	/	/
COc1ccc(Oc2ccc(C(F)(F)F)cc2N)cc1	-0.2	-15.6	-1.0	-89.5	18.3*	-0.5	7.5	0.0
C=C(C)COc1ccc(-c2n[nH]c(C)c2-c2ccc(OC)cc2)c(O)c1	4.2	-16.0	-3.3	-176.0	29.6*	7.7	-2.4	-1.6
COc1ccc(C(CNC(=O)/C=C/c2c(Cl)nc3ccccn23)N(C)C)cc1 (stereo not drawn)	2.4	1.8	-2.5	-298.4	62.9*	-0.7	66.0*	0.3
CCOC(=O)c1c(C)[nH]c(O)c1C=Nc1ccc(Cl)cc1	2.8	8.2	-2.8	-235.6	38.7*	-3.1	13.5	1.5
Cc1ccc(C(=O)Nc2cc3[nH]c(=O)oc3cc2C)cc1	-0.2	21.0	-1.2	8.6	-1.9	-5.9	/	/
CSc1nc(C)cc(Oc2ccc(=O)n(C)n2)n1	5.7	1.9	0.1	19.6	-3.9	-4.1	/	/
C=CCN1/C(=C2/SC(=S)N(C)C2=O)Sc2ccccc21	/	/	-1.9	/	/	/	/	/
COc1ccc(OC)c(CNC(=O)C2CCN(S(=O)(=O)N3CCCC3)CC2)c1	-3.9	24.2	2.0	6.5	-1.1	-0.3	/	/
Cc1cccn2cc(-c3ccc(NC(=O)Cc4ccccc4)cc3)nc12	0.4	-73.4	4.4	-213.3	38.9*	17.2*	6.4	10.8
COc1cc(NC(=O)c2cc(C)on2)cc(OC)c1OC	1.9	12.2	0.7	-2.7	0.5	-1.1	/	/
C=CC[C@@H](CC(=O)N(CCO)Cc1ccccc1)C(=O)N[C@@H](COC(=O)[C@H](CC=C)CC(=O)OC(C)(C)C)Cc1c[nH]c2ccccc12	-1.3	12.1	-5.6	-148.7	25.7*	3.7	17.4	3.8
C[C@H](CO)N1C[C@H](C)[C@H](CN(C)S(=O)(=O)c2ccc(C#N)cc2)OCc2cnnn2CCCC1=O	-0.1	/	/	/	/	/	/	/
CC(Oc1ccc2ccccc2c1)C(=O)NNC(=O)Nc1ccccc1 (stereo not drawn)	-7.1	0.4	5.5	0.8	-0.1	3.4	/	/
CC(=O)NCC1CCCN(Cc2cn(-c3ccccc3)nc2-c2ccc3c(c2)OCO3)C1 (stereo not drawn)	-1.3	-5.3	-2.1	9.8	-2.2	2.3	/	/
CCC1(CC)C(=O)C2=C3C1[C@H](C(=O)OC)C=C(C(=O)OC)C[C@H]3n1c(=O)n(-c3ccccc3)c(=O)n1[C@H]2C (stereo partly drawn)	-3.4	-32.2	1.5	3.6	-0.6	12.0	/	/
CCOc1ccc(N2C(=O)CC(NCCc3ccncc3)C2=O)cc1 (stereo not drawn)	-1.4	18.1	-1.9	10.8	-1.8	-3.6	/	/
O=C(O)c1cc(-c2ccccc2)n(-c2ccc(Cl)cc2)n1	-0.2	9.7	3.5	9.4	-1.9	-2.4	/	/
CC(=O)NC1=NC(=O)/C(=C/c2cc(C)n(-c3cccc(C(=O)O)c3)c2C)S1	-2.7	/	-2.1	/	/	/	/	/
COc1cc(NC(=O)c2cccc(C)c2)ccc1NC(=O)c1cc2ccccc2o1	1.0	-3.9	-2.6	-167.0	30.1*	1.0	48.6*	5.6
SMILES	V-ATPase pH	HTR5A inv ctr	beta cell repl	MOR-DOR inv ag	MOR-DOR ag	HTR5A ag ctr	OPRM1-D1 ag cf	HTR5A ag ctr2
CC(=O)NC1=NC(=O)/C(=C/c2cc(C)n(-c3ccc(NC(C)=O)cc3)c2C)S1	-1.2	-47.1	-3.6	-312.2	59.9*	-3.0	14.4	4.3
O=C(Cc1ccccc1)NCc1ccc2c(c1)OCO2	0.5	13.1	4.3	6.9	-1.2	-1.6	/	/
O=[N+]([O-])c1ccccc1S(=O)(=O)N1CCN(c2ccc(F)cc2)CC1	-3.7	-19.4	-2.2	14.8	-3.2	5.2	/	/
CCn1cc(CNCc2cn(-c3ccccc3C)nc2-c2ccc(OC)c(F)c2)cn1	-0.7	9.7	-4.2	i	243.3*	-3.5	308.6*	0.6
COc1cccc(-c2csc(N3CCN(C(=S)Nc4ccc(Cl)cc4)CC3)n2)c1	2.3	-31.6	-3.0	-13.2	2.3	12.2	/	/
COc1ccc(C(CNC(=O)C(Cc2ccccc2)NC(N)=O)N(C)C)cc1 (stereo not drawn)	1.6	-1.9	-1.1	-117.1	23.5*	0.5	268.5*	-2.1
COc1ccc(C(CNC(=O)CSc2ccccc2C)N(C)C)cc1 (stereo not drawn)	-2.5	-11.5	1.4	i	115.2*	4.1	112.1*	0.2
CN1CCN(c2ccc(NC(=O)COc3cccc4ccccc34)cc2)CC1	2.3	-9.5	-1.4	-140.5	25.2*	3.9	1.8	38.9*
COc1ccc(-c2nn(-c3ccccc3C)cc2CNC(C)c2cn(C)nc2C)cc1F (stereo not drawn)	0.1	19.8	-3.2	i	163.1*	0.4	23.1*	15.9
Cc1ccc2oc(C(=O)Nc3nnc(C)s3)c(C)c2c1	-2.1	-0.6	-2.5	10.6	-1.9	-0.1	/	/
CCCN1CCC(NC(=S)Nc2cccc(Cl)c2Cl)CC1	-0.8	7.2	-1.6	-4.5	0.9	-1.3	/	/
O=C(CNCc1ccccc1)Nc1ccc(Cl)cc1	-3.0	-4.9	1.7	5.8	-1.3	1.4	/	/
COC(=O)c1ccccc1NC(=O)COC(=O)/C=C/c1ccco1	4.2	9.3	0.3	-97.1	21.4*	-1.5	5.7	2.0
COc1ccc(/C=N\NC(=O)COc2ccc(C(C)(C)C)cc2)cc1Cn1nc(C)cc1C	-4.6	-11.0	-3.1	-189.6	45.1*	4.4	0.8	3.4
CCN(CC)CCOCCOC(=O)C1(c2ccccc2)CCCC1	-2.9	-5.3	-1.4	3.0	-0.6	1.5	/	/
Cc1ccc(/C=N/NC(=O)CSc2nnc(-c3ccc(Cl)cc3)n2-c2ccc(Cl)cc2)o1	-1.6	-31.5	-6.3	-186.3	36.7*	10.6	17.8	17.2*
